Screens (PubChem)
BL2 CD40 inh = inhibitors of CD40-induced NF-kB signaling, primary screen, BL2 cells, luciferase reporter, single point; inhibition, % at 10 µM; AID 1053188, 2014; CD40L-induced, 4 h; 83,000 compounds, 0.94% hits;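 active = mean inhibition of at least 50% with a set share of replicates also reaching that level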;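 also: 0% = neutral control wells and 100% = IKK inhibitor VII at 50 µM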
Numbers without * were called inactive; ! = not confirmed by another sample; [ ] = dose if it differs, or a comment. Only a selection was taken, and hits are over-represented in it overall.

SMILES | BL2 CD40 inh
CNC(=O)Oc1c(C)[nH]ccc1=O | 5.2
CCN(CC)C(=O)c1ccc(NC(=O)c2ccc(N3CCCC3=O)cc2)cc1 | 15.8
CC12CCC3c4ccc(OC(=O)N(CCCl)CCCl)cc4CCC3C1CCC2O (stereo not drawn) | 6.2
COc1ccc(C=C2C(=O)NC(=S)NC2=O)cc1 | 1.4
FC(F)(F)c1cccc(C2=CCN(CCc3ccc4ccccc4c3)CC2)c1 | -4.3[25 µM]
Clc1ccc(OCC#CCN2CCOCC2)cc1 | -28.9
COc1ccc(C=C2C(=O)NC(=S)NC2=O)cc1OC | -3.3
O=[N+]([O-])[N-][n+]1cnn(Cc2ccccc2)c1 | 7.7
O=C(c1ccco1)C12CN3CN(CN(C3)C1)C2 | 15.9
COc1cccc(C(=O)C2CCCN(Cc3ccc4nonc4c3)C2)c1 (stereo not drawn) | 0.8
C[C@H](CO)N1C[C@H](C)[C@H](CN(C)C(=O)Oc2ccc3ccccc3c2)OCc2cn(nn2)CCCC1=O | -5.1[25 µM]
CC(=O)OC(C)(C)/C=C/C(=O)C(C)(O)C1C(O)CC2(C)C3CC=C4C(CC(O)C(=O)C4(C)C)C3(C)C(=O)CC12C (stereo not drawn) | 60.0*
Cc1ccc(S(=O)(=O)NC(CC(=O)N2CCC3(CC2)OCCO3)c2ccco2)cc1 (stereo not drawn) | 1.9
COc1ccc(-c2nn(CCC#N)cc2C(=O)NCc2ccccc2)cc1 | 11.2
CCN(CC)P(=O)(NC(=O)C(Cl)(Cl)Cl)N(CC)CC.[Cl-].[Cl-].[Cl-].[Nd+3] | 8.7
O=C(COc1ccccc1)N1CCN(Cc2c[nH]c3ccccc23)CC1 | 13.4
Cc1noc(C)c1C(=O)N1CCC2(CC1)OCCO2 | 4.2
CN1[C@@H]2CN(S(C)(=O)=O)C[C@H]1C2c1ccc(Br)cc1 (stereo partly drawn) | 27.8*!
O=[N+]([O-])c1ccc(N2CC2)c([N+](=O)[O-])c1 | 0.8
CCN(CC)C(=O)c1ccc(NC(=O)c2cccc(S(=O)(=O)N3CCN(Cc4ccccc4)CC3)c2)cc1 | 17.5
COC(=O)[C@H]1[C@H](CO)[C@H]2Cn3c(ccc(-c4cccc(C(=O)N(C)C)c4)c3=O)[C@@H]1N2C(=O)NC(C)C | -2.7[25 µM]
NC(N)=N/N=C/c1cn(-c2ccccc2)nc1-c1cccs1 | 86.5*
CCC1C2Cc3ccc(O)cc3C1(CC)CCN2C (stereo not drawn) | -4.0
C[C@@H]1CN([C@@H](C)CO)C(=O)CCCn2cc(nn2)CO[C@H]1CN(C)C(=O)Oc1ccc2ccccc2c1 | 3.6[25 µM]
O=[N+]([O-])c1ccc(N2CCOCC2)c2c1no[n+]2[O-] | 86.0*
